# Experimental data from PubChem BioAssay (Tox21).
# Where “and” joins values, the source holds several entries; their conditions need not be identical. Equal values may be shown once. A number with no mark means an inactive call. Records with an inconclusive call do not appear. A call without a number means that no potency is given here. Calls of active or inactive are those of the source. Unless noted, calls come from the whole dose curve; as a rule, active = well fitted curve in the direction sought with a large enough effect in the repeat runs; inconclusive = weak or mixed curves; inactive = no such curve, though single readings can be large; an effect the other way counts as inactive or inconclusive.
# What was measured:
# [1] = qHTS assay to test for compound auto fluorescence at 535 nm (green) in HEK293 cells (AID 720680)
# [2] = qHTS assay to test for compound auto fluorescence at 460 nm (blue) in HEK293 cell free culture (AID 720681)
# How it was run: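 Blue fluorescence (Ex 405/Em 460 nm, triamterene-equivalent) was read immediately after pin transfer of compound or DMSO into medium (DMEM, 10% FBS) without cells.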
# [3] = qHTS assay to test for compound auto fluorescence at 535 nm (green) in HEK293 cell free culture (AID 720682)
# How it was run: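 Compounds were pin-transferred into cell-free DMEM with 10% FBS, and green fluorescence was read at excitation 485 nm and emission 535 nm. Intensities were expressed as fluorescein-equivalent values.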
# [4] = qHTS assay to test for compound auto fluorescence at 590 nm (red) in HEK293 cell free culture (AID 720683)
# How it was run: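 Red-channel autofluorescence of compounds in culture medium (DMEM, 10% FBS), no cells, measured at 540/590 nm. Rose Bengal sodium is the reference fluorophore for equivalence.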
# [5] = qHTS assay to test for compound auto fluorescence at 590 nm (red) in HepG2 cell free culture (AID 720684)
# How it was run: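 Steps: dispense MEM/10% FBS medium, no cells; pin compound or DMSO vehicle; read red channel, Ex/Em 540/590 nm. Output given as Rose Bengal sodium equivalents.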
# [6] = qHTS assay to test for compound auto fluorescence at 460 nm (blue) in HepG2 cell free culture (AID 720685)
# How it was run: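 Compound (23 nL) or DMSO pinned into cell-free MEM with 10% FBS; blue fluorescence read at 405/460 nm excitation/emission, expressed as auto-fluorescence equivalency to triamterene.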
# [7] = qHTS assay to test for compound auto fluorescence at 535 nm (green) in HepG2 cell free culture (AID 720686)
# [8] = qHTS assay to test for compound auto fluorescence at 460 nm (blue) in HepG2 cells (AID 720687)
# How it was run: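 Blue-channel autofluorescence (Ex/Em 405/460 nm, triamterene-equivalent) was measured after 1 hr compound exposure at 37 C, 5% CO2. Cells were HepG2, plated overnight at 37 C in MEM plus 10% FBS.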
# [9] = molecular target: Glucocorticoid receptor (Homo sapiens) (UniProt P04150); test: qHTS assay to identify small molecule agonists of the glucocorticoid receptor (GR) signaling pathway (AID 720691; active = well fitted activation curve with a large enough effect in the signal ratio in the repeat runs, not every such curve was filed as active; the % refers to the signal ratio); conditions: GR-bla HeLa, beta-lactamase reporter ratio, 18 h; activation: at 62.4 µM (top of the series)
# Sequence of Glucocorticoid receptor (Homo sapiens) (P04150 whole entry, looked up): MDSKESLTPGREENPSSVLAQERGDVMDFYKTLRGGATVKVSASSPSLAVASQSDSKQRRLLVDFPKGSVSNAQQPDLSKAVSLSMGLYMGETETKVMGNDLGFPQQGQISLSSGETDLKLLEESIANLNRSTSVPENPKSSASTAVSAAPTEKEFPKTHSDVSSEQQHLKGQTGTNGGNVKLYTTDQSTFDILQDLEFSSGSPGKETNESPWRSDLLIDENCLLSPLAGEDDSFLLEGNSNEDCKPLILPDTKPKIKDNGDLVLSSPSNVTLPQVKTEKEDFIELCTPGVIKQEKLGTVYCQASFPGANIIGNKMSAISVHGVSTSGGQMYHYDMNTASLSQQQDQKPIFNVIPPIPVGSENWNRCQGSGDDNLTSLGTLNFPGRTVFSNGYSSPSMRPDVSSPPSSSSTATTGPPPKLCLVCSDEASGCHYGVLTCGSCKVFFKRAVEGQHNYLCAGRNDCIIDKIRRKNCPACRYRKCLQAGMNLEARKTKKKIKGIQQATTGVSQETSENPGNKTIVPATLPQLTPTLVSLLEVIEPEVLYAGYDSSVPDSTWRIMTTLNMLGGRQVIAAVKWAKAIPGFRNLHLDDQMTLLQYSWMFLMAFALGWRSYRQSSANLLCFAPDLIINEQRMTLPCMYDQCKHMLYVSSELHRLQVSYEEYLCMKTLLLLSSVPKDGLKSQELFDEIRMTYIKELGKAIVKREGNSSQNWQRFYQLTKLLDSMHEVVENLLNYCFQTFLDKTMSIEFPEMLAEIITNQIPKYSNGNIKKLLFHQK
# How it was run: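 Beta-lactamase reporter activity, read as fluorescence intensity, was measured in GR-bla HeLa cells exposed to compounds for 18 h at 37 C and then loaded with LiveBLAzer B/G FRET substrate for 2 h at room temperature.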
# [10] = molecular target: Glucocorticoid receptor (Homo sapiens) (UniProt P04150); test: qHTS assay to identify small molecule antagonists of the glucocorticoid receptor (GR) signaling pathway (AID 720692; active = well fitted inhibition curve with a large enough effect in the signal ratio in the repeat runs, not every such curve was filed as active; the % refers to the signal ratio)
# How it was run: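 Fluorescence from cleaved LiveBLAzer B/G FRET substrate reports GRE-driven beta-lactamase in HeLa cells; compounds are tested against 5 nM dexamethasone (final) over 18 h at 37 C, substrate incubation 2 h at room temperature.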
# [11] = qHTS assay to identify small molecule antagonists of the glucocorticoid receptor (GR) signaling pathway - cell viability counter screen (AID 720693); note: nearly all actives have a fitted effect of over 55% in size
# [12] = qHTS assay for identifying genotoxic compounds that show differential cytotoxicity against isogenic chicken DT40 cell lines with known DNA damage response pathways - wild type cell line (AID 743012); note: nearly all actives have a fitted effect of over 60% in size; note: potency is the fitted concentration of half-maximal effect
# How it was run: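 Quantitative HTS on parental DT40 cells: 40 h compound treatment at 37 C/5% CO2, with viability then determined by CellTiter-Glo luminescence. Values serve as the DNA repair-proficient reference for differential cytotoxicity.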
# [13] = qHTS assay for identifying genotoxic compounds that show differential cytotoxicity against isogenic chicken DT40 cell lines with known DNA damage response pathways - Rev3 mutant cell line (AID 743014); note: nearly all actives have a fitted effect of over 55% in size; note: potency is the fitted concentration of half-maximal effect
# [14] = qHTS assay for identifying genotoxic compounds that show differential cytotoxicity against isogenic chicken DT40 cell lines with known DNA damage response pathways - Rad54/Ku70 mutant cell line (AID 743015); note: nearly all actives have a fitted effect of over 60% in size; note: potency is the fitted concentration of half-maximal effect
# [15] = qHTS assay to identify small molecule antagonists of the androgen receptor (AR) signaling pathway - cell viability counter screen (AID 743033; note: nearly all actives have a fitted effect of over 45% in size)
# [16] = molecular target: Androgen receptor (Homo sapiens) (UniProt P10275); test: qHTS assay to identify small molecule antagonists of the androgen receptor (AR) signaling pathway (AID 743035; active = well fitted inhibition curve with a large enough effect in the signal ratio in the repeat runs, not every such curve was filed as active; the % refers to the signal ratio)
# Sequence of Androgen receptor (Homo sapiens) (P10275 whole entry, looked up): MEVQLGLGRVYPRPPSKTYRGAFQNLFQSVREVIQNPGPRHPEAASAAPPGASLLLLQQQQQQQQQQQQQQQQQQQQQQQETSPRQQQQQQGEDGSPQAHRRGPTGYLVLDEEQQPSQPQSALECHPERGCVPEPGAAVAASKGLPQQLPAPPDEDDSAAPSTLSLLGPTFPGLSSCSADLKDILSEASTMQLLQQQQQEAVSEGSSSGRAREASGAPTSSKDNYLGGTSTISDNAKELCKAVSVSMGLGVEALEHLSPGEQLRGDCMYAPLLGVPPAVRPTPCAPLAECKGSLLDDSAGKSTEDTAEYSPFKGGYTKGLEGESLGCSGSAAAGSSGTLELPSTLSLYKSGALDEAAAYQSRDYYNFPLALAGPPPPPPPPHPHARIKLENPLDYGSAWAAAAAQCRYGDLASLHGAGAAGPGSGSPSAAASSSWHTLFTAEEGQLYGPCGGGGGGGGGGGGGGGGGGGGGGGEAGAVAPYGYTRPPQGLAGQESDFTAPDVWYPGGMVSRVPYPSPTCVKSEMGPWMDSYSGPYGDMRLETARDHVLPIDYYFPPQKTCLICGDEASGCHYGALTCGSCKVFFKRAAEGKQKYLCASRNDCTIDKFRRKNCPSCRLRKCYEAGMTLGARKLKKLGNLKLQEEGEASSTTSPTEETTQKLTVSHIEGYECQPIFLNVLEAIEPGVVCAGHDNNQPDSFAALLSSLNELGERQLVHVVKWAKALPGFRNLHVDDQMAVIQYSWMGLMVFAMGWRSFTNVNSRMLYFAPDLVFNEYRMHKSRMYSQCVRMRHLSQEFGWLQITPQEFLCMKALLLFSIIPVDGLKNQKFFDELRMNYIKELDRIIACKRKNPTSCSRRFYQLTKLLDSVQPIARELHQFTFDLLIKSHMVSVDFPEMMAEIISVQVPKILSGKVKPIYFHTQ
# How it was run: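 Cell line: GeneBLAzer AR-UAS-bla GripTite (HEK293). Stimulus: R1881 added after compound. Exposure: 16 h, 37C, 5% CO2. Readout: LiveBLAzer B/G FRET fluorescence after 2 h at room temperature.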
# [17] = molecular target: Androgen receptor (Homo sapiens) (UniProt P10275); test: qHTS assay to identify small molecule agonists of the androgen receptor (AR) signaling pathway (AID 743036; active = well fitted activation curve with a large enough effect in the signal ratio in the repeat runs, with a control signal flat, not every such curve was filed as active; the % refers to the signal ratio)
# How it was run: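 Activation was read as beta-lactamase FRET signal from LiveBLAzer B/G substrate, added for 2 h at room temperature. Before that, GeneBLAzer AR-UAS-bla GripTite (HEK293) cells had 16 h compound exposure at 37C.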
# [18] = molecular target: Androgen receptor (Homo sapiens) (UniProt P10275); test: qHTS assay to identify small molecule agonists of the androgen receptor (AR) signaling pathway using the MDA cell line (AID 743040; note: nearly all actives have a fitted effect of over 20% in size)
# How it was run: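 Cells plated, 5 h at 37C/0% CO2; compound or DMSO pinned; 16 h at 37C; ONE-Glo added; luminescence measured after 30 min at room temperature. Reporter line: MDA-kb2 with MMTV-luciferase responsive to AR and GR.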
# [19] = qHTS assay to identify small molecule antagonists of the androgen receptor (AR) signaling pathway using the MDA cell line - cell viability counter screen (AID 743041; note: nearly all actives have a fitted effect of over 45% in size)
# How it was run: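 Cells were plated at 3,000 per well and left 5 h. Compounds in DMSO were then pinned in, followed by R1881. After 16 h at 37C, CellTiter-Fluor fluorescence gave viability.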
# [20] = molecular target: Androgen receptor (Homo sapiens) (UniProt P10275); test: qHTS assay to identify small molecule antagonists of the androgen receptor (AR) signaling pathway using the MDA cell line (AID 743042; note: nearly all actives have a fitted effect of over 55% in size)
# How it was run: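 Antagonist mode: compounds plus R1881 agonist added to MDA-kb2 AR-luc cells, incubated 16 h at 37C. Luciferase reporter luminescence quantified, with multiplexed CellTiter-Fluor readout for cell viability.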
smiles,measurement,setting,value
CCc1cccc(C)c1N,outcome,[1],inactive
same,outcome,[2],inactive
same,outcome,[3],inactive
same,outcome,[4],inactive
same,outcome,[5],inactive
same,outcome,[6],inactive
same,outcome,[7],inactive
same,outcome,[8],inactive
same,Potency,[9],inactive
same,Potency,[10],inactive
same,outcome,[11],inactive
same,Potency,[12],inactive
same,Potency,[13],inactive
same,Potency,[14],inactive
same,Potency,[15],inactive
same,outcome,[16],inactive
same,Potency,[17],inactive
same,Potency,[18],inactive
same,Potency,[19],inactive
same,outcome,[20],inactive
Nc1ccccc1[N+](=O)[O-],outcome,[1],inactive
same,outcome,[2],inactive
same,outcome,[3],inactive
same,outcome,[4],inactive
same,outcome,[5],inactive
same,outcome,[6],inactive
same,outcome,[7],inactive
same,outcome,[8],inactive
same,Potency,[9],inactive
same,Potency,[10],inactive
same,outcome,[11],inactive
same,Potency,[12],inactive
same,Potency,[14],inactive
same,Potency,[15],inactive
same,Potency,[19],inactive
c1c[nH]cn1,outcome,[1],inactive
same,outcome,[2],inactive
same,outcome,[3],inactive
same,outcome,[4],inactive
same,outcome,[5],inactive
same,outcome,[6],inactive
same,outcome,[7],inactive
same,outcome,[8],inactive
same,Potency,[9],inactive
same,Potency,[10],inactive
same,outcome,[11],inactive
same,Potency,[12],inactive
same,Potency,[13],inactive
same,Potency,[14],inactive
same,Potency,[15],inactive
same,Potency,[19],inactive
Cc1cccc(O)c1,outcome,[1],inactive
same,outcome,[2],inactive
same,outcome,[3],inactive
same,outcome,[4],inactive
same,outcome,[5],inactive
same,outcome,[6],inactive
same,outcome,[7],inactive
same,outcome,[8],inactive
same,Potency,[9],inactive
same,Potency,[10],inactive
same,outcome,[11],inactive
same,Potency,[12],inactive
same,Potency,[14],inactive
same,Potency,[15],inactive
COc1cc(Cc2cnc(N)nc2N)cc(OC)c1OC,outcome,[1],inactive
same,outcome,[2],inactive
same,outcome,[3],inactive
same,outcome,[4],inactive
same,outcome,[5],inactive
same,outcome,[6],inactive
same,outcome,[7],inactive
same,outcome,[8],inactive
same,Potency,[9],inactive
same,Potency,[10],inactive
same,outcome,[11],inactive
same,Potency,[12],inactive
same,Potency,[13],inactive
same,Potency,[14],inactive
same,Potency,[15],inactive
same,Potency,[19],inactive
COS(C)(=O)=O,outcome,[1],inactive
same,outcome,[2],inactive
same,outcome,[3],inactive
same,outcome,[4],inactive
same,outcome,[5],inactive
same,outcome,[6],inactive
same,outcome,[7],inactive
same,outcome,[8],inactive
same,Potency,[9],inactive
same,Potency,[10],inactive
same,outcome,[11],inactive
same,Potency,[12],inactive
same,Potency,[14],inactive
same,Potency,[15],inactive
CCN(CC)CCCC(C)Nc1ccnc2cc(Cl)ccc12 (stereo not given),outcome,[1],inactive
same,outcome,[2],inactive
same,outcome,[3],inactive
same,outcome,[4],inactive
same,outcome,[5],inactive
same,outcome,[6],inactive
same,outcome,[7],inactive
same,outcome,[8],inactive
same,Potency,[9],inactive
same,outcome,[11],inactive
same,Potency,[12],21.1 µM (active)
same,Potency,[13],13.3 µM (active) and 2.66 µM (active)
same,Potency,[14],18.8 µM (active)
same,Potency,[15],inactive
same,"viability change, negative = cytotoxic",[19],-15.9% [at 8.47 µM]
CC1CCC2CC1C2(C)C (stereo not given),outcome,[1],inactive
same,outcome,[2],inactive
same,outcome,[3],inactive
same,outcome,[4],inactive
same,outcome,[5],inactive
same,outcome,[6],inactive
same,outcome,[7],inactive
same,outcome,[8],inactive
same,Potency,[9],inactive
same,outcome,[11],inactive
same,Potency,[12],inactive
same,Potency,[13],inactive
same,Potency,[14],inactive
same,Potency,[15],inactive
CC(O)COCC(C)O (stereo not given),outcome,[1],inactive
same,outcome,[2],inactive
same,outcome,[3],inactive
same,outcome,[4],inactive
same,outcome,[5],inactive
same,outcome,[6],inactive
same,outcome,[7],inactive
same,outcome,[8],inactive
same,Potency,[9],inactive
same,outcome,[11],inactive
same,Potency,[12],inactive
same,Potency,[13],inactive
same,Potency,[14],inactive
same,Potency,[15],inactive
same,Potency,[19],inactive
CC(=O)Nc1ccccc1,outcome,[1],inactive
same,outcome,[2],inactive
same,outcome,[3],inactive
same,outcome,[4],inactive
same,outcome,[5],inactive
same,outcome,[6],inactive
same,outcome,[7],inactive
same,outcome,[8],inactive
same,Potency,[9],inactive
same,outcome,[11],inactive
same,Potency,[12],inactive
same,Potency,[13],inactive
same,Potency,[14],inactive
same,Potency,[15],inactive
same,Potency,[19],inactive
O=C(O)c1ccccc1C(c1ccc(O)cc1)c1ccc(O)cc1,outcome,[1],inactive
same,outcome,[2],inactive
same,outcome,[3],inactive
same,outcome,[4],inactive
same,outcome,[5],inactive
same,outcome,[6],inactive
same,outcome,[7],inactive
same,outcome,[8],inactive
same,Potency,[9],inactive
same,Potency,[10],inactive
same,outcome,[11],inactive
same,Potency,[12],inactive
same,Potency,[13],inactive
same,Potency,[14],inactive
same,Potency,[15],inactive
same,outcome,[16],inactive
same,Potency,[17],inactive
same,Potency,[18],inactive
same,outcome,[20],inactive
OCCOCCOCCO,outcome,[1],inactive
same,outcome,[2],inactive
same,outcome,[3],inactive
same,outcome,[4],inactive
same,outcome,[5],inactive
same,outcome,[6],inactive
same,outcome,[7],inactive
same,outcome,[8],inactive
same,Potency,[9],inactive
same,outcome,[11],inactive
same,Potency,[12],inactive
same,Potency,[13],inactive
same,Potency,[14],inactive
same,Potency,[15],inactive
same,outcome,[16],inactive
same,Potency,[17],inactive
same,Potency,[18],inactive
same,Potency,[19],inactive
same,outcome,[20],inactive
FC(F)(F)c1ccc(Cl)c(Cl)c1,outcome,[1],inactive
same,outcome,[2],inactive
same,outcome,[3],inactive
same,outcome,[4],inactive
same,outcome,[5],inactive
same,outcome,[6],inactive
same,outcome,[7],inactive
same,outcome,[8],inactive
same,Potency,[9],inactive
same,Potency,[10],inactive
same,outcome,[11],inactive
same,Potency,[12],inactive
same,Potency,[13],inactive
same,Potency,[14],inactive
same,Potency,[15],inactive
same,outcome,[16],inactive
same,Potency,[17],inactive
same,Potency,[18],inactive
same,Potency,[19],inactive
same,outcome,[20],inactive
O=C(O)CCCC[C@@H]1SC[C@@H]2NC(=O)N[C@@H]21,outcome,[1],inactive
same,outcome,[2],inactive
same,outcome,[3],inactive
same,outcome,[4],inactive
same,outcome,[5],inactive
same,outcome,[6],inactive
same,outcome,[7],inactive
same,outcome,[8],inactive
same,Potency,[9],inactive
same,outcome,[11],inactive
same,Potency,[12],inactive
same,Potency,[13],inactive
same,Potency,[14],inactive
same,Potency,[15],inactive
same,Potency,[19],inactive
CC(=O)CC(=O)Nc1ccccc1,outcome,[1],inactive
same,outcome,[2],inactive
same,outcome,[3],inactive
same,outcome,[4],inactive
same,outcome,[5],inactive
same,outcome,[6],inactive
same,outcome,[7],inactive
same,outcome,[8],inactive
same,Potency,[9],inactive
same,outcome,[11],inactive
same,Potency,[12],inactive
same,Potency,[13],inactive
same,Potency,[14],inactive
same,Potency,[15],inactive
C/C=C1/CC2C=CC1C2 (stereo not given),outcome,[1],inactive
same,outcome,[2],inactive
same,outcome,[3],inactive
same,outcome,[4],inactive
same,outcome,[5],inactive
same,outcome,[6],inactive
same,outcome,[7],inactive
same,outcome,[8],inactive
same,Potency,[9],inactive
same,outcome,[11],inactive
same,Potency,[12],inactive
same,Potency,[13],inactive
same,Potency,[14],inactive
same,Potency,[15],inactive
same,Potency,[19],inactive
CCCCN(CCCC)CCCC,outcome,[1],inactive
same,outcome,[2],inactive
same,outcome,[3],inactive
same,outcome,[4],inactive
same,outcome,[5],inactive
same,outcome,[6],inactive
same,outcome,[7],inactive
same,outcome,[8],inactive
same,Potency,[9],inactive
same,outcome,[11],inactive
same,Potency,[12],inactive
same,Potency,[13],inactive
same,Potency,[14],inactive
same,Potency,[15],inactive
